Hits are enriched below; roughly 13% of the tested compounds scored in any of these assays.
G9a inh: qHTS Assay for Inhibitors of Histone Lysine Methyltransferase G9a; Histone-lysine N-methyltransferase EHMT2 (Homo sapiens), Q96KQ7; G9a H3K9 monomethylation, AlphaScreen, 2 h; Potency, µM (titrated, usually from 102 µM), usual class: inhibitors; 350,000 tested, 8.8% active; further: nearly all actives have a fitted effect of over 75% in size
Target sequence (Q96KQ7 913-1193 limits assumed): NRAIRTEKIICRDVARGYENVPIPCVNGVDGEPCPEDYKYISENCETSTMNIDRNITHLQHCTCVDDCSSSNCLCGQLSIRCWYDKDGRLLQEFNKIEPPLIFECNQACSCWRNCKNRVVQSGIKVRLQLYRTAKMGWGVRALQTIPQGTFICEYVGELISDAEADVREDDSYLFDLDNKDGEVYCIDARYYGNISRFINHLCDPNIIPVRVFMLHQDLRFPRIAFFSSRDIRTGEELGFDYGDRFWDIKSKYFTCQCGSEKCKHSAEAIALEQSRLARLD
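Step 1: enzyme (final 20 nM) with compound, 15 min RT. Step 2: substrate peptide 500 nM and SAM 20 uM, 2 h RT. Step 3: anti-H3K9me1 antibody and AlphaScreen beads, 10 min, then plate read.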
Sfp inh: qHTS Assay for Inhibitors of Bacillus subtilis Sfp phosphopantetheinyl transferase (PPTase). Potency, µM, usual class: inhibitors. AID 1490, 2009. Biochemical Sfp PPTase activity, qHTS. 310,000 tested, 3.5% active;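 further: the enzyme is Sfp with the accession as filed and its product quenches rhodamine fluorescence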
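Reaction rates are the 30-min fluorescence difference (ex 525, em 598 nm) in wells containing 15 nM Sfp, 5 uM rhodamine-CoA and 12.5 uM BHQ-2-YbbR at pH 7.6 with 10 mM MgCl2.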
KDM4E inh: qHTS Assay for Inhibitors of Human Jumonji Domain Containing 2E (JMJD2E). AID 2147, 2009. 230,000 tested, 1.6% active. JMJD2E catalytic domain, FDH-coupled NADH fluorescence (FDH is formaldehyde dehydrogenase). Lysine-specific demethylase 4E (Homo sapiens), B2RXH2. Potency, µM (top dose mostly 57.1 µM), hits mostly inhibitors; active means well fitted inhibition curve with a large enough effect, not every such curve was filed as active; inconclusive means small, poorly fitted or top-dose-only effect, or another doubt; inactive means no such curve, though single readings can be large or run the other way; further: nearly all actives have a fitted effect of over 50% in size
Target sequence (B2RXH2 1-337 limits assumed): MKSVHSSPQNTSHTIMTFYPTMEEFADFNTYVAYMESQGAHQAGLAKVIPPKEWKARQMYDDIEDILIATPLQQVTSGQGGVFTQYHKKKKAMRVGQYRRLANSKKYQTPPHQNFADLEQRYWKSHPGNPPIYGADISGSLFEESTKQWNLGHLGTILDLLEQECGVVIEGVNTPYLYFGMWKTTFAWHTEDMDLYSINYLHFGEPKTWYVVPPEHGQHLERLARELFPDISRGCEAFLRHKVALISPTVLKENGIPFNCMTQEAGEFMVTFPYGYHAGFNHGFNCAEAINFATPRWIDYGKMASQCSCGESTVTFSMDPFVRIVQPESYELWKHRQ
ALDH1A1 block: qHTS Assay for Inhibitors of Aldehyde Dehydrogenase 1 (ALDH1A1); Aldehyde dehydrogenase 1A1 (Homo sapiens), P00352; Purified ALDH1A1, NADH fluorescence, propionaldehyde substrate; Potency, µM (highest dose often 75.3 µM), hits mostly inhibitors; 220,000 tested, 7.3% active; AID 1030, 2008; active means well fitted inhibition curve with a large enough effect, not every such curve was filed as active; inconclusive means small, poorly fitted or top-dose-only effect, or another doubt; inactive means no such curve, though single readings can be large or run the other way
miR-21 reporter: qHTS Assay for Modulators of miRNAs and/orActivators of miR-21 | HeLa miR-21 FLuc reporter, luciferase, 48 h | Potency, µM (titrated, usually from 38.3 µM), actives largely listed as activators | AID 2288, 2010 | 340,000 tested, under 10 active;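 further: miR-21 action dims this reporter so a rising signal means less miR-21 action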
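HeLa cells stably expressing CMV-driven firefly luciferase with a downstream miR-21 binding sequence, endogenously expressing miR-21, were treated with titrations (up to about 40uM final) for 48 hours at 37 degree Celsius. Luciferase luminescence was read after lysis.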
Lamin A splicing: qHTS Assay for Modulators of Lamin A Splicing; HeLa LMNA splicing GFP/RFP minigene ratio, 48 h; Potency, µM (top dose mostly 46.1 µM), most hits filed as inhibitors; 200,000 tested, 0.01% active; active means well fitted inhibition curve with a large enough effect in the signal ratio, with a control signal flat, not every such curve was filed as active; inconclusive means small, poorly fitted or top-dose-only effect, or effect the other way, or a change in a side signal; the % refers to the signal ratio
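S3 HeLa cells stably expressing lamin A-EGFP splicing minigene plus DsRed2, 600 cells/well, 48 h compound exposure at 37C. Laser-scanning cytometry; analysed as GFP (500-530 nm)/RFP (575-640 nm) total intensity ratio; 0.5% DMSO vehicle.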
Hits are given with their value; . = inactive; ? = inconclusive; / = not tested or not shown; [ ] = another dose, or the depositor's remark. Unless noted, the call rests on the fitted dose curve; in most records, active means well fitted curve in the direction sought with a large enough effect; inconclusive means small, poorly fitted or top-dose-only effect, or another doubt; inactive means no such curve, though single readings can be large; an effect the other way counts as inactive or inconclusive.

SMILES	G9a inh	Sfp inh	KDM4E inh	ALDH1A1 block	miR-21 reporter	Lamin A splicing
CCCCCCOc1ccc(C2C(=O)N(C3CCCCC3)CC(=O)N2CCC)cc1 (stereo not given)	.	/	/	/	.	?
CCn1c(SCC(=O)Nc2ccc3c(c2)OCCO3)nnc1-c1ccccn1	?	.	.	?	.	?
COc1ccc(Cl)c2c1[nH]c1nc(SCc3ccccn3)nnc12	2µM	.	.	?	.	/
CC(=O)N1CC=CC1(CC(C)C)C(=O)NCC1CC1 (stereo not given)	/	.	.	.	/	/
CC1CCN(C(C)C(=O)Nc2ccccc2-c2ccccc2)CC1 (stereo not given)	32µM	.	.	.	.	.
Cc1ccc(CNc2nnc(C)c3nnn(Cc4ccc(F)cc4)c23)cc1	.	/	/	/	.	/
Cc1ccccc1OCC(=O)N(Cc1ccc(N(C)C)cc1)CC1CCCO1 (stereo not given)	15.8µM	/	/	/	?	/
CC(C)[C@@H]1NC(=O)c2cc([N+](=O)[O-])cc(I)c2NCC[C@@H](C(N)=O)NC(=O)[C@H](CO)NC1=O	12.6µM	.	.	.	.	.
CCn1c(CNC(C)=O)nnc1SCC(=O)c1ccc(Br)cc1	11µM	?	.	15µM	.	.
COc1ccc2nc(SC(C)C(=O)NCC(=O)Nc3ccc(F)c(F)c3F)[nH]c2c1 (stereo not given)	50µM	/	/	/	/	/
CC(C)Oc1ccc(CNC(=O)C2COc3ccccc3C2)cc1 (stereo not given)	.	/	/	/	.	.
COc1cccc(NC(=O)N2CCC(CN3CCOCC3)CC2)c1	.	/	/	/	.	.
COCCN=c1scc(-c2cccs2)n1/N=C/c1ccc(O)c(O)c1O	5.6µM	7.1µM	.	1.1µM	.	?
CC1(O)C(=O)C=C2C=C3CCCN3C=C2C1=O (stereo not given)	/	.	/	?	/	/
O=c1[nH]c(/C=C/c2cccc([N+](=O)[O-])c2)c([N+](=O)[O-])c(=O)[nH]1	79µM	.	/	/	.	/
COC(=O)COc1ccc(C(C2C(=O)CC(C)(C)CC2=O)C2C(=O)CC(C)(C)CC2=O)cc1	31.6µM	56.2µM	/	/	.	/
CCOc1ccc(NC(=O)CSc2nc3cccnc3n2CC)cc1	.	.	.	.	.	?
NC(=O)c1c(NC(=O)c2noc3c2CCCC3)sc2c1CCCC2	1.78µM	/	/	/	.	/
O=C(c1cc(N2C(=O)C3C4CCC(C4)C3C2=O)ccc1Cl)N1CCN(c2ccc(F)cc2)CC1 (stereo not given)	?	.	.	.	.	?
O=C(CN(Cc1ccc2c(c1)OCO2)C(=O)CNC(=O)c1ccco1)NC1CCCCC1	.	.	.	22.4µM	.	.
Cc1ccc2oc(=O)c(/C=C(\O)c3ccco3)nc2c1	/	?	?	/	.	/
COc1cccc(CNC(=O)CCNC(=O)N2CCn3c2nc2ccccc23)c1	?	.	/	/	.	/
COc1ccc(NCc2nc3ccccc3n2CCOc2ccccc2)cc1	32µM	.	.	.	.	?
Cc1cc(=O)oc2cc(OCC(=O)NCc3ccccn3)ccc12	.	.	.	?	.	.
COc1cccc(C2C(C(=O)c3ccc(C)o3)=C(O)C(=O)N2CCN2CCOCC2)c1 (stereo not given)	/	.	/	/	.	/
SMILES	G9a inh	Sfp inh	KDM4E inh	ALDH1A1 block	miR-21 reporter	Lamin A splicing
Clc1ccc2c(c1)-c1nnc(Br)n1-c1ccccc1S2	10µM	.	.	.	.	.
O=C(NC1CCCc2ccccc21)C1CCN(C(=O)c2sccc2-n2cccc2)CC1 (stereo not given)	.	.	.	1µM	.	.
COc1ccc(-c2[nH]c(-c3ccc(C(=O)O)cc3)nc2-c2ccccc2)cc1	79.4µM	.	?	?	.	.
Oc1ccc2ccccc2c1C=Nc1ccccc1-c1nc2ccccc2[nH]1	7.08µM	.	?	?	.	?
NC(=O)C1CCN(C(=O)c2ccc3c(=O)n(Cc4ccco4)c(SCc4ccc([N+](=O)[O-])cc4)nc3c2)CC1	.	.	/	/	.	/
O=C1N/C(=C/c2ccc(N3CCOCC3)cc2)C(=O)N1Cc1ccc(F)cc1	.	.	.	.	.	.
CCc1nnc(SCC(=O)Nc2ccccc2)n1CC1CCCO1 (stereo not given)	.	.	/	/	.	/
COCCN(C(=O)COC(=O)c1ccccc1NCc1ccco1)c1c(N)n(Cc2ccccc2)c(=O)[nH]c1=O	79µM	/	/	/	/	/
Cc1c(CC(=O)O)c(=O)oc2cc3occ(-c4ccc(F)cc4)c3cc12	.	40µM	/	/	.	/
CCn1c(-c2cccc(S(=O)(=O)N3CCCC3)c2)n[nH]c1=S	8.9µM	.	.	/	.	/
O=C(NCc1ccccc1Cl)C1CCN(S(=O)(=O)c2ccc3c(c2)CCCN3C(=O)C2CCC2)CC1	.	/	/	/	.	.
S=c1[nH]nc(NCCCN2CCOCC2)s1	1.3µM	35µM	?	/	.	/
COC(=O)c1sccc1NC(=O)C1CC=CCC1C(=O)O (stereo not given)	.[12.7 µM]	.	.	?	.	.
CCN(CC)S(=O)(=O)c1ccc(N2CCOCC2)c(NC(=S)NC(=O)c2ccco2)c1	28.2µM	20µM	.	/	.	/
Cc1ccccc1N=Cc1cccc(O)c1O	7.9µM	?	11µM	5µM	.	.
CCCCn1c(N)c(N(CC)C(=O)c2ccc(N3CCCC3=O)cc2)c(=O)[nH]c1=O	50µM	/	/	/	/	/
O=C(Nc1cccc([N+](=O)[O-])c1)c1ccc2nc(N3C(=O)CCC3=O)sc2c1	11µM	.	.	?	.	?
Cc1cc2cc(C(c3nnnn3Cc3ccccc3)N3CCc4ccccc43)c(=O)[nH]c2cc1C (stereo not given)	?	35.5µM	?	?	.	?
CCCCc1nnc2c(N(C)S(=O)(=O)c3ccccc3)nc3ccccc3n12	71µM	.	.	/	.	/
COc1ccc(N/N=C/c2c(C(=O)O)ccc3ccccc23)cc1	.[12.7 µM]	.	25µM	/	.	/
COc1ccc(N=C2C(=O)N3CCCc4cccc2c43)cc1	?	.	.	0.035µM	.	.
CN(C)S(=O)(=O)c1ccc(-c2csc(N/N=C/c3ccc(O)cc3)n2)cc1	22µM	50µM	.	/	.	/
Cc1ccc(N2CC(NC(=O)c3ccc(S(=O)(=O)N4CCCC4)cc3)CC2=O)cc1C (stereo not given)	.	/	/	/	.	.
CCc1ccc(-c2csc(-c3c[nH]c4ccccc34)n2)cc1	.	.	.	.	.	?
Cn1ncc(Br)c1C(=O)N1CCCCCC1	32µM	.	/	/	.	/
CN1CCN(CC(=O)Nc2ccc(S(=O)(=O)N(C)C)cc2)CC1	44.7µM	56.2µM	/	/	.	/
CCc1ccccc1NC(=O)c1noc2c1CC(C(C)(C)C)CC2 (stereo not given)	.	/	/	/	.	/
CCOc1ccc(/C=C2/SC(=S)N(C(C(=O)O)c3ccccc3)C2=O)cc1OCC (stereo not given)	44.7µM	56.2µM	?	?	.	/
